Measured values reported in PubChem BioAssay (NCI).
Compounds without any hit were thinned out: in the full panel of roughly 83,000, 20% have a hit.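 48-hour exposure, single concentration, 96-well plates; percent growth endpoint where 0 means no net growth. Active: below 10.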 Values without a mark were called inactive. Activity calls are given as the source filed them.

Key:
Assay in all cases: NCI-60 one-dose screen, 48 h (100 = growth as untreated, 0 = no growth, -100 = all killed)
Settings in all cases: 10 µM unless noted
HCT-15 colon = system: HCT-15 colon
HT29 colon = system: HT29 colon
SNB-75 CNS = system: SNB-75 CNS
SNB-19 CNS = system: SNB-19 CNS
U251 CNS = system: U251 CNS
PC-3 prostate = system: PC-3 prostate
UACC-62 melanoma = system: UACC-62 melanoma
LOX IMVI melanoma = system: LOX IMVI melanoma
SK-MEL-28 melanoma = system: SK-MEL-28 melanoma
SK-MEL-2 melanoma = system: SK-MEL-2 melanoma
SN12C renal = system: SN12C renal
UO-31 renal = system: UO-31 renal
TK-10 renal = system: TK-10 renal
ACHN renal = system: ACHN renal
CAKI-1 renal = system: CAKI-1 renal
A498 renal = system: A498 renal
CCRF-CEM leukemia = system: CCRF-CEM leukemia
MOLT-4 leukemia = system: MOLT-4 leukemia
SK-MEL-5 melanoma = system: SK-MEL-5 melanoma
EKVX NSCLC = system: EKVX NSCLC

Structure (SMILES) | growth (HCT-15 colon) | growth (HT29 colon) | growth (SNB-75 CNS) | growth (SNB-19 CNS) | growth (U251 CNS) | growth (PC-3 prostate) | growth (UACC-62 melanoma) | growth (LOX IMVI melanoma) | growth (SK-MEL-28 melanoma) | growth (SK-MEL-2 melanoma) | growth (SN12C renal) | growth (UO-31 renal) | growth (TK-10 renal) | growth (ACHN renal) | growth (CAKI-1 renal) | growth (A498 renal) | growth (CCRF-CEM leukemia) | growth (MOLT-4 leukemia) | growth (SK-MEL-5 melanoma) | growth (EKVX NSCLC)
COc1ccc(OC)c(C(=O)Nc2cccc(-c3cc(=O)c4ccccc4o3)c2)c1 | 93.4% | 91.3% | 64.4% | 70.7% | 93.8% | 92.8% | 87.1% | 97.4% | 104% | 98.2% | 82.6% | 95.2% | 88% | 84.7% | 79.4% | 92.4% | 86.5% | 86.3% |  | 
CN(C)c1ccc(-c2cc(-c3ccc(Nc4nc(Nc5ccccc5)nc(Nc5ccc(Cl)cc5)n4)cc3)nc(N)n2)cc1 | 34.4% | 34.2% | 48.2% | 66.8% | 29.6% |  | 49.9% | 38.1% | 75.4% | 47.2% | 50% | 39% | 74.6% | 46.3% | 39.5% |  | 5.11% (active) | -4.17% (active) | 31.3% | 33.3%
Cn1cc(-c2ccc3ncc(-c4ccc(CC(=O)Nc5cc(C(C)(C)C)nn5C)cc4)cc3c2)cn1 | 7.79% [30 µM] (active) | 36.5% [30 µM] | 22% [30 µM] | 41.9% [30 µM] | 35% [30 µM] | 5.27% [30 µM] (active) | -33.9% [30 µM] (active) | -18.4% [30 µM] (active) | 14.5% [30 µM] | -9.17% [30 µM] (active) | 16.6% [30 µM] | 7.45% [30 µM] (active) | 40.6% [30 µM] | 8.71% [30 µM] (active) | 5.68% [30 µM] (active) | 11.4% [30 µM] | -15.4% [30 µM] (active) | -22.1% [30 µM] (active) |  | 
C=C1C(=O)O[C@H]2[C@H]1CC/C(COC(=O)/C=C\C(=O)NCc1ccc(Cn3c(=O)sn(-c4ccc(OC)cc4)c3=O)cc1)=C\CC[C@@]1(C)O[C@@H]21 | -58.1% (active) | -22.9% (active) | -57.8% (active) | 7.17% (active) | -60.3% (active) | -58% (active) | -99.6% (active) | -88.6% (active) | -92% (active) | -54.2% (active) | -96.4% (active) | -100% (active) | -75.4% (active) | -98.8% (active) | -66.1% (active) |  | -11.4% (active) | -26.4% (active) |  | -82.9% (active)
COc1cc(-c2cc(-c3ccc(Nc4nc(Nc5ccccc5)nc(Nc5ccc(Cl)cc5)n4)cc3)nc(N)n2)cc(OC)c1OC | 62.3% | 52.4% | 56.2% | 79.6% | 42.6% |  | 49.7% | 60.2% | 86.9% | 59.5% | 70.7% | 43.1% |  | 59.7% | 60.7% |  | 28.2% | 38.4% | 43.1% | 59.4%
N=c1ccn2c(n1)OC1C(O)C(CO)OC12 (stereo unspecified) | 49.9% | 34.4% | 11.4% | 44% | 37.7% |  | 43.9% | 10.3% | 53.3% | 46.5% | 34.9% | -3.93% (active) | 51.3% | -15.9% (active) | -14.4% (active) | 74.7% |  | 108% | 45.9% | 85.5%
O[C@H]1CO[C@H]2[C@@H]1OC[C@@H]2Oc1ccc(Nc2ccnc(Nc3ccc(O[C@H]4CO[C@H]5[C@@H]4OC[C@@H]5O)c(Cl)c3)n2)cc1Cl | 26.4% | 9.26% (active) | -1.57% (active) | 7.59% (active) | 7.71% (active) | 15.7% | -74% (active) | -8.35% (active) | 20.4% | 4.23% (active) | -2.74% (active) | 6.06% (active) | 28.5% | 20.3% | 27.3% | 22.7% | 7.39% (active) | 5.65% (active) |  | 25.2%
OC(COc1cccc2ccccc12)CN1CCN(c2ccccc2)CC1 (stereo unspecified) | 99.6% | 94% | 81.8% | 97.4% | 95.7% |  | 98.2% | 92.1% | 105% |  | 98.7% | 82.2% |  | 104% | 47% | 95.5% |  | 107% | 90.4% | 103%
COc1ccc(Cn2cnc3cc(C(=O)Nc4cccc5ccccc45)ccc32)c(OC)c1 | 3.1% [30 µM] (active) | 8.08% [30 µM] (active) | 35.4% [30 µM] | 21.5% [30 µM] | 17.5% [30 µM] | 17.4% [30 µM] | 14.8% [30 µM] | 12.1% [30 µM] | 60.6% [30 µM] | 44.4% [30 µM] | 7.29% [30 µM] (active) | 29.8% [30 µM] | 76.8% [30 µM] | 23.8% [30 µM] | 18% [30 µM] | -13.9% [30 µM] (active) | 12.6% [30 µM] | 6.04% [30 µM] (active) |  | 37.9% [30 µM]
COc1cc(/C=C/C(=O)c2cccc(-n3cc(-c4ccccc4)[nH]c3=O)c2)cc(OC)c1OC | 0.0594% (active) | -72% (active) | 34.2% |  | -78.6% (active) | 7.64% (active) | -86.3% (active) | -85.2% (active) | -48.4% (active) | -64.5% (active) | 10.4% | -45.2% (active) | -5.4% (active) | -64.9% (active) | 12.2% | 33.2% | 3.61% (active) | -12.6% (active) | -90.1% (active) | 
CN1CCN(c2ccc(Nc3ncc(Cl)c(NC[C@@H]4CCCO4)n3)cc2)CC1 | 24.3% | 16% | 6.49% (active) |  | 32.5% | 30.7% | 38.5% | 8.91% (active) | 50.9% |  | 28.2% | -15.6% (active) | 23.6% | 1.78% (active) | 26.6% | -25% (active) | 28% | 16.8% | 31% | 39%
O=C(c1ccccc1)c1ccc(N2C(=O)C3C4c5ccccc5C(/C=C/C(=O)c5ccccn5)(c5ccccc54)C3C2=O)cc1 (stereo unspecified) | -21.7% (active) | 9.38% (active) | 46.7% |  | 2.15% (active) | 28.4% | 21% | -76.6% (active) | 13.4% | 74.7% | 11.3% | -37.4% (active) | 20.1% | -25.4% (active) | 49.3% |  | 11.1% | 16% | 49.7% | 27.9%
CN(C)CCC(O)(Cc1ccccc1)c1ccccc1 (stereo unspecified) | 108% | 103% | 102% | 112% |  | 92.9% | 117% | 99.2% | 112% | 100% | 105% | 87.8% | 93.8% | 101% | 83.6% | 185% | 112% | 102% | 108% | 99.5%
COc1ccc(N=c2nc3sc4cc(Cl)ccc4n3c(N)c2C#N)cc1 | 99.5% | 36.1% | 36.9% |  | 79% | 58.5% | 69.3% | 83% | 45.8% | 58.6% | 98.4% | 64.1% | 118% | 98.2% | 69.2% | 100% | 89.2% | 37.7% | 14.9% | 70.8%
COc1cc(NC(=O)c2cccc(-c3cc(=O)c4c(O)c(OC)c(OC)cc4o3)c2)cc(OC)c1OC | 59.9% | 62.8% | 32.3% |  | 44.8% | 49.8% | 49.4% | 33% | 77.4% | 69.6% | 63% | 34.3% | 74.8% | 16.3% | 62.5% | 80.1% | 58.1% | 72.8% | 39.2% | 
C=C(C)[C@@H]1CC[C@]2(CNCCO)CC[C@]3(C)[C@H](CC[C@@H]4[C@@]5(C)CCC(N)[C@@](C)(CO)[C@@H]5CC[C@]43C)[C@@H]12 (stereo partly specified) | 32.4% | -56.8% (active) | 73.5% |  | -86.1% (active) | 20.1% | -75.7% (active) |  | -85.7% (active) |  |  | 66.1% | -47.4% (active) | 54.4% | 71.2% | 78.1% | -38.7% (active) |  | -96.1% (active) | 40%
